In PubChem BioAssay (NCATS):
Results filed as inconclusive are left out. A number with no mark means an inactive call. The source made the active and inactive calls. Calls come from the whole dose curve; as a rule, active = well fitted inhibition curve with a large enough effect; inconclusive = small, poorly fitted or top-dose-only effect; inactive = no such curve, though single readings can be large or run the other way.

How the values were obtained:
[1] = molecular target: Retinaldehyde dehydrogenase 3 (Homo sapiens) (UniProt P47895); test: qHTS for Inhibitors of the Aldehyde Dehydrogenase Family (ALDH1A3) Confirmatory screens (AID 2061311); note: nearly all actives have a fitted effect of over 60% in size
[2] = molecular target: Retinal dehydrogenase 2 (Homo sapiens) (UniProt O94788); test: qHTS for Inhibitors of the Aldehyde Dehydrogenase Family (ALDH1A2) Confirmation screens (AID 2061314); note: nearly all actives have a fitted effect of over 65% in size
[3] = molecular target: Aldehyde dehydrogenase 1A1 (Homo sapiens) (UniProt P00352); test: qHTS for Inhibitors of the Aldehyde Dehydrogenase Family (ALDH1A1) Confirmatory screens (AID 2061316); note: nearly all actives have a fitted effect of over 65% in size
[4] = molecular target: Retinaldehyde dehydrogenase 3 (Homo sapiens) (UniProt P47895); test: qHTS for Inhibitors of the Aldehyde Dehydrogenase Family (ALDH1A3) Primary screen (AID 2061315)
Potency is the fitted concentration of half-maximal effect.

Row | Structure (SMILES) | Potency [1] | Potency [2] | Potency [3] | Potency [4]
1 | CC(=O)NC(C)c1cc(Cl)c2ccccc2c1O (stereo unspecified) | 3.18 µM (active) | 12.7 µM (active) | 4 µM (active) | 
2 | CCC(=O)NC(c1cccs1)c1cc([N+](=O)[O-])c2cccnc2c1OC (stereo unspecified) | 3.57 µM (active) | 2.01 µM (active) | 11.3 µM (active) | 
3 | Cc1cc(C)nc(NC(=S)N2CCN(c3ccc4nccn4c3)CC2)c1 | 10.1 µM (active) | 14.2 µM (active) | 7.12 µM (active) | inactive
4 | COc1ccc2ccccc2c1CN(C)CC(=O)Nc1ccc(N2CCOCC2)cc1 | 11.3 µM (active) | 11.3 µM (active) | 7.98 µM (active) | 
5 | Nc1nc2c(s1)C(c1ccccc1Cl)CC(=O)N2 (stereo unspecified) | 5.65 µM (active) |  |  | inactive
6 | Cc1ccn2c(Nc3ccc4c(c3)OCO4)c(-c3ccccn3)nc2c1 | 17.9 µM (active) |  |  | inactive
7 | S=C(NCCCc1cnc[nH]1)NCCCN(Cc1ccccc1)c1ccc(Br)cn1 | inactive |  |  | inactive
8 | CC(=O)Nc1sc2c(c1-c1nccs1)CCNC2 | inactive | inactive |  | inactive
9 | Cc1cc(C)nc(NC(=S)N2CCN(c3cccc4cnccc34)CC2)c1 | 20.1 µM (active) | 8.96 µM (active) | 10.1 µM (active) | 
10 | Oc1cc(-c2cccnc2)cc2cccnc12 | 4.49 µM (active) | inactive |  | inactive
11 | Cc1c(C(=O)OCC2CCCC2)[nH]c2c1C(=O)CC(c1ccco1)C2 (stereo unspecified) | 15.8 µM (active) | 3.57 µM (active) | 1.13 µM (active) | inactive
12 | CC(=O)N1CCN(c2ccc(NS(=O)(=O)c3ccc4c(c3)CC(=O)N4)cc2)CC1 | inactive | inactive |  | inactive
13 | Cc1sc(NC(=O)Cc2ccc3c(c2)OCO3)nc1-c1ccc2c(c1)CCN2C | 11.3 µM (active) | 12.7 µM (active) | 3.57 µM (active) | 
14 | COc1cc(/C=C(\C#N)C(=O)Nc2ccc(C(=O)O)cc2)ccc1OC(=O)c1cccc(F)c1 | 15.8 µM (active) | inactive | inactive | 
15 | NC(=O)C1CCN(c2nc(-c3ccc(-c4ccccc4)cc3)cs2)CC1 | 28.3 µM (active) | inactive | inactive | inactive
16 | COc1ccc(C(=O)c2ccc(-c3no[n+]([O-])c3C#N)cc2)cc1 | 2.51 µM (active) | 12.6 µM (active) | 5.65 µM (active) | inactive
17 | Oc1ccc(Nc2ccccc2F)c2cccnc12 | 7.98 µM (active) |  | inactive | 1.26 µM (active)
18 | Cc1csc(CNc2ncnc3cc(-c4ccc5c(c4)OCO5)ccc23)n1 | 7.94 µM (active) |  | 11.3 µM (active) | inactive
19 | FC(F)(F)c1ccccc1-c1nc(NCc2ccc(-c3ccccc3)cc2)c2ccccc2n1 | 3.57 µM (active) |  | inactive | inactive
20 | O=C(Nc1sc2c(c1-c1nc3ccccc3s1)CCNC2)C(F)(F)F | inactive | 28.3 µM (active) |  | inactive
21 | O=C1CCCC2=C1C(c1cccnc1Br)N=C(Nc1nc3ccccc3o1)N2 (stereo unspecified) | 20.1 µM (active) |  | 11.3 µM (active) | inactive
22 | CC(=O)Nc1sc2c(c1-c1ccccc1)CCN(C(=O)OC(C)(C)C)C2 | inactive |  | 7.98 µM (active) | inactive
23 | O=C(Nc1cccc(Cc2ccccc2)n1)c1ccc(-c2cccc([N+](=O)[O-])c2)o1 | 6.34 µM (active) | 7.98 µM (active) | 5.65 µM (active) | inactive
24 | O=C(Cc1ccccc1)Nc1sc2c(c1C(=O)Nc1ccc(Cl)cc1)CCCC2 | inactive | 4 µM (active) | 11.3 µM (active) | inactive
25 | O=C(c1ccccc1O)N(Cc1ccco1)Cc1ccco1 | 12.7 µM (active) | 11.3 µM (active) |  | inactive
26 | CC(C)(C)C(=O)N1CCN(c2cccc(Nc3nn4c(=O)c5ccccc5nc4s3)c2)CC1 | 28.3 µM (active) | 25.2 µM (active) | 7.98 µM (active) | inactive
27 | N#Cc1ccc(N2CCN(S(=O)(=O)c3ccc4c(c3)CC(=O)N4)CC2)cc1 | 15.8 µM (active) |  | inactive | inactive
28 | O=S1(=O)Nc2c(ccc3cccnc23)-c2ccccc21 | 8.96 µM (active) | 12.7 µM (active) | inactive | 
29 | O=C1Cc2cc(S(=O)(=O)N3CCN(c4ccc(Br)cc4)CC3)ccc2N1 | inactive | 20.6 µM (active) |  | inactive
